Measured values as given in PubChem BioAssay (EPA / NIEHS).
Calls of active or inactive are those of the source. The calls were made as follows: active = hit-call score of the fitted dose curve at least 0.9, where 1 is the maximum; inactive = score below 0.9.

read-out: CYP4A11 (gene 1579); assay: LTEA_HepaRG_CYP4A11: Life Technologies and Expression Analysis (LTEA) Assay for CYP4A11 using HepaRG (AID 2283486); details: mRNA level, 48 h; actives raise or lower the signal
Procedure, shortened: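 Differentiated HepaRG cells, 48 h after plating, exposed in duplicate for 48 h to 8 half-log concentrations up to 100 uM in 0.5% DMSO in serum-free induction medium. CYP4A11 mRNA measured by TaqMan qRT-PCR, normalized to ACTB, GAPDH and POLR2A.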

Row | Compound | outcome | AC50
1 | COP(=O)(NC(C)=O)SC (stereo not given) | inactive | 
2 | CSc1nc(NC(C)C)nc(NC(C)C)n1 |  | 31 µM (active)
3 | COP(=O)(OC)OC(Br)C(Cl)(Cl)Br (stereo not given) | inactive | 
4 | CC(=NC#N)N(C)Cc1ccc(Cl)nc1 | inactive | 
5 | CN1COCN(Cc2cnc(Cl)s2)C1=N[N+](=O)[O-] | inactive | 
6 | COc1ccc(C(=CC(=O)N2CCOCC2)c2ccc(Cl)cc2)cc1OC |  | 59 µM (active)
7 | CNC(=O)ON=C(C)SC | inactive | 
8 | CCOP(=S)(OCC)SCCSCC | inactive | 
9 | CCOP(=O)(OCC)Oc1cc(C)nc(C(C)C)n1 | inactive | 
10 | CCC(CC)Nc1c([N+](=O)[O-])cc(C)c(C)c1[N+](=O)[O-] | inactive | 
11 | CCOP(=S)(OCC)Oc1ccc([N+](=O)[O-])cc1 | inactive | 
12 | CC(C1CC1)C(O)(Cn1cncn1)c1ccc(Cl)cc1 (stereo not given) |  | 49.8 µM (active)
13 | CNC(=O)ON=C(SC)C(=O)N(C)C | inactive | 
14 | CNC(=O)Oc1cccc2c1OC(C)(C)O2 | inactive | 
15 | CCc1cnc(C2=NC(C)(C(C)C)C(=O)N2)c(C(=O)O)c1 (stereo not given) | inactive | 
16 | Cc1cc(C2CC2)nc(Nc2ccccc2)n1 | inactive | 
17 | CCCSP(=O)(OCC)SCCC | inactive | 
18 | COc1cc(OC)nc(Sc2cccc(Cl)c2C(=O)O)n1 | inactive | 

Row | Compound | outcome | AC50
19 | CC1(C(=O)Nc2ccc(O)c(Cl)c2Cl)CCCCC1 | inactive | 
20 | CSc1nnc(C(C)(C)C)c(=O)n1N | inactive | 
21 | CCC(=O)Nc1ccc(Cl)c(Cl)c1 |  | 50 µM (active)
22 | CCOP(=O)(NC(C)C)Oc1ccc(SC)c(C)c1 (stereo not given) |  | 22.4 µM (active)
23 | CC1=NNC(=O)N(/N=C/c2cccnc2)C1 | inactive | 
24 | CSC1=N[C@@](C)(c2ccccc2)C(=O)N1Nc1ccccc1 |  | 27.1 µM (active)
25 | CC(Oc1cccc(Cl)c1)C(=O)O (stereo not given) | inactive | 
26 | CCCCOC(=O)c1ccccc1C(=O)O | inactive | 
27 | CON=C(C(=O)OC)c1ccccc1CON=C(C)c1cccc(C(F)(F)F)c1 | inactive | 
28 | C#CC(C)(C)NC(=O)c1cc(Cl)cc(Cl)c1 | inactive | 
29 | CC[C@H](C)[C@H]1O[C@]2(C=C[C@@H]1C)C[C@@H]1C[C@@H](C/C=C(\C)[C@@H](O[C@H]3C[C@H](OC)[C@@H](O[C@H]4C[C@H](OC)[C@@H](NC)[C@H](C)O4)[C@H](C)O3)[C@@H](C)/C=C/C=C3\CO[C@@H]4[C@H](O)C(C)=C[C@@H](C(=O)O1)[C@]34O)O2 |  | 11.7 µM (active)
30 | Nc1c(Cl)cc([N+](=O)[O-])cc1Cl |  | 67.4 µM (active)
31 | CC(C)N(C(=O)SCC(Cl)=C(Cl)Cl)C(C)C | inactive | 
32 | Cc1nn(-c2cc(NS(C)(=O)=O)c(Cl)cc2Cl)c(=O)n1C(F)F | inactive | 
33 | C[Si](Cn1cncn1)(c1ccc(F)cc1)c1ccc(F)cc1 |  | 25.9 µM (active)
34 | CNc1cnn(-c2cccc(C(F)(F)F)c2)c(=O)c1Cl | inactive | 
35 | C#CCC1=C(C)C(OC(=O)C2C(C=C(C)C)C2(C)C)CC1=O (stereo not given) |  | 49.8 µM (active)
